Experimental findings from PubChem BioAssay AID602248 (The Scripps Research Institute Molecular Screening Center, 2012) are described below.

The structures appear in SMILES notation. Among all 360,000 compounds or so, about 1,700 (0.47%) were called active. For the sample, actives were picked, then their nearest neighbours and some compounds at random. Values without a mark were called inactive. Rule as the data show it: active = activation above about 15%; inactive = the rest.

This assay can be described thus: counter-screen for M1 agonists: effect in parental CHO-K1 cells (AID 602248).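 Also: untransfected CHO-K1 host cells lacking M1 receptor as counterscreen.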 The conditions noted are these: Fluo-8 calcium fluorescence, at 3 µM, hits give high values, scaled to maximal ATP response, vehicle zero. Background: Counterscreens check selectivity or assay interference.
Consider `Cc1cc2oc(=O)cc(CN3CCN(S(=O)(=O)c4cccs4)CC3)c2cc1C(C)C`, for which the activation was 1.53%.

Take `CSc1sc(C)cc1C1C(C#N)=C(N)N(c2cccnc2)C2=C1C(=O)CCC2` (configuration not stated): the activation is 0.25%.

As for `Cc1ccc(S(=O)(=O)N(C)c2ccc(OCC(=O)NC3=NCCS3)cc2)cc1`, the activation is 22.6% (active).

In the case of `COC(=O)[C@@H]1C[C@@]2(O)[C@H](O)[C@H](O)[C@H](O)C[C@H]2N1Cc1ccc(C)s1`, the activation is 0.11%.

For the compound `COc1cc(NC(=O)Nc2ccc(C)cc2)cc([N+](=O)[O-])c1`, the activation was 15.6% (active).

`O=C(O)/C=C/c1ccc(S(=O)(=O)N2CCCCCC2)cc1`: the activation was -0.04%.

As for `CN(C(=O)CC1C(=O)NCCN1Cc1ccc2ccccc2c1)C1CCOCC1` (configuration not stated), the activation is 0.91%.

Take `Cc1nc(Cl)c(C#N)c2c1CCCC2`: the activation was 0.61%.

On to `COc1ccc(C(=O)OCC(=O)Nc2cccc(C(C)=O)c2)cc1OC`, for which the activation is 2.14%.

With `CCC(CC)C(=O)Nc1c2c(nn1-c1ccc(C)cc1)CS(=O)(=O)C2`, the activation is -0.47%.

For `CCCOc1cc(C)c(S(=O)(=O)n2nnc3ccccc32)cc1C`, the activation was 0.16%.

Take `Cc1ccc(C)c(CN2CCC(CNC(=O)Nc3ccc(C)c(F)c3)CC2)c1`: the activation is 2.18%.

Take `CCCCCCCCCCCCN1C(=O)CSC1c1cccnc1` (configuration not stated): the activation is 1.63%.

For the compound `CCOC(=O)C(C)Sc1nnc(CSc2nc3nc(C)cc(C)n3n2)o1` (configuration not stated), the activation is 1.72%.

Consider `C(=N/N1CCN(c2ccccc2)CC1)/c1cccs1`, for which the activation is 0.31%.

Turning to `COc1ccc(OCC(=O)OCC(=O)Nc2ccc(S(=O)(=O)N3CCCCC3)cc2)cc1`, the activation is 0.75%.

For `O=C(CSc1ccc(Cl)cc1)NC1CC1`, the activation was -0.25%.

Consider `O=C(Nc1ccc2ccccc2c1)Nc1ccc2snnc2c1`, for which the activation was 14%.

In the case of `O=C(Nc1nnc(C2CC2)s1)c1ccccn1`, the activation is 0.38%.

With `O=C(c1ccc(=O)[nH]c1)N(Cc1ccco1)C1(C(=O)NC2CCCCC2)CCCCC1`, the activation was 0.04%.

As for `C=CCSc1nsc(NC(=O)Nc2cccc(C(C)=O)c2)n1`, the activation was 15.8% (active).

For `CCOC(=O)COc1ccc(Cl)cc1C1NC(=O)NC(C)=C1C(C)=O` (configuration not stated), the activation was 0.08%.

As to `CC1C(=O)C(C)C(c2ccc(O)cc2)NC1c1ccc(O)cc1` (configuration not stated), the activation is 4.02%.

With `COc1ccc(Nc2ncnc3sc(-c4ccccc4)cc23)c(OC)c1`, the activation was 17.4% (active).

For `Cc1ccc(C(=O)OCC(=O)N2CCCCCC2)cc1S(=O)(=O)N1CCOCC1`, the activation is 0.59%.

For `N#CC1(Nc2ccc(-c3ccc(Cl)cc3)cc2)CCCC1`, the activation is 0.41%.

Take `CC(=O)N1CCCc2cc(S(=O)(=O)N3CCCC(C(=O)N4CCN(c5cccc(Cl)c5)CC4)C3)ccc21` (configuration not stated): the activation is 19.9% (active).

As to `CC(=O)Nc1cccc(C(=O)OCC(=O)c2ccc3c(c2)OCO3)c1`, the activation is 3.56%.

With `Cc1ccc(C)c(S(=O)(=O)N2CCN(c3ncnc4sccc34)CC2)c1`, the activation is 15.9% (active).

For `Cc1cccc(NC(=O)N2CCCCCC2)c1C`, the activation is 0.19%.

Take `CC(C)(C)S(=O)(=O)N1Cc2cc(CO)cc(CCO)c2[C@H]1CCO`: the activation was 0.36%.

Regarding `O=C(Nc1cc(S(=O)(=O)N2CCCCC2)ccc1Cl)C1COc2ccccc2O1` (configuration not stated), the activation was 3.15%.

Regarding `Cc1ccc(S(=O)(=O)NC(C)C(=O)Nc2ccccc2C(=O)N2CCCC2)cc1` (configuration not stated), the activation is -0.4%.

Turning to `CCOc1ccc(OCC)c(NC(=O)C2CCN(S(=O)(=O)c3c(C)noc3C)CC2)c1`, the activation was -0.25%.

Turning to `O=C(CSc1nncn1-c1cccnc1)N1CCOCC1`, the activation was 0.39%.

For the compound `CN(C(=O)CN(CCO)CC(=O)N(C)C(C)(C)Cc1ccccc1)C(C)(C)Cc1ccccc1`, the activation was 30.2% (active).

Consider `CCOC(=O)N1C(=O)C[C@](Sc2ccc(C)cc2)(C(=O)OC)[C@H]1c1ccccc1`, for which the activation is 1.19%.

With `COc1cc(/C=C/C(=O)O)cc(S(=O)(=O)Nc2ccccc2C(=O)NCCc2ccccc2)c1OC`, the activation was -0.11%.

Turning to `Cn1c(SCC(=O)N2CCOCC2)nnc1-c1ccc2ncccc2c1`, the activation was 0.63%.

For the compound `CNC[C@H]1OCc2cnnn2CCCC(=O)N([C@H](C)CO)C[C@@H]1C`, the activation was 0.47%.

Turning to `O=C(CSc1ccc(-c2ccc(F)cc2)nn1)Nc1ccc2c(c1)OCCO2`, the activation is 6.26%.

For the compound `COc1cc(C(=O)NCc2ccc(-n3cccc3)cc2)cc(OC)c1OC`, the activation was 7.89%.

For the compound `Cc1ccc(NS(=O)(=O)c2cn(C)c(=O)n(C)c2=O)c(C)c1`, the activation was 0.05%.

As to `CC(=O)c1c(C)[nH]c(C(=O)COC(=O)CCOc2ccc(C)cc2)c1C`, the activation was 7.01%.

`CC(C)(c1ccccc1)c1ccc(OCCN2CCCC2)cc1`: the activation was 1.86%.

As for `Cc1ccc(S(=O)(=O)N(Cc2cc3ccccc3[nH]c2=O)CC2CCCO2)cc1` (configuration not stated), the activation was 5.14%.

Take `CC(C)NC(=O)C1(C)CCCCN1Cc1cccc(C(F)(F)F)c1` (configuration not stated): the activation was -0.34%.

Turning to `COc1ccc(CCNS(=O)(=O)c2ccc(Cl)s2)cc1OC`, the activation was 0.5%.

On to `COCc1c(N)c(C)nc(Cl)c1C#N`, for which the activation is 16.9% (active).

For the compound `CC(C)S(=O)(=O)c1csc(NC(=O)Nc2ccc(Cl)cc2)c1Cl`, the activation was 16% (active).

`O=C(CCN1C(=O)COc2ccccc21)NCCCN1CCN(c2ccc(F)cc2)CC1`: the activation was 0.21%.

In the case of `CCCn1c(=O)c2ccccc2n2c(SCC(=O)/C(C#N)=C(\C)N)nnc12`, the activation was -0.17%.
